Structures are written as SMILES. Several values for one entry are separate records, joined by “and”; a condition that tells them apart may be missing. Identical values can stand only once. Inconclusive results are not listed. Activity calls are given as the source filed them. Calls follow the shape of the dose curve; as a rule, active = well fitted curve in the direction sought with a large enough effect; inconclusive = small, poorly fitted or top-dose-only effect, or another doubt; inactive = no such curve, though single readings can be large; an effect the other way counts as inactive or inconclusive.

Potency data for 28 molecules are collected here from PubChem BioAssay (NCATS).

Experiment [1] in a line: qHTS of pediatric cancer cell lines to identify multiple opportunities for drug repurposing: Primary screen for TC32 cells (AID 1347089). Also: nearly all actives have a fitted effect of over 60% in size. The gist of the method:
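A viability screen of TC32 cells was run over 48 h, with primary MIPE doses spanning 0.78 nM–46 µM and NPC doses 0.59 nM–46 µM. ATP luminescence (CellTiter-Glo) served as the read-out.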
Background: Quantitative high-throughput screening tests each substance at several concentrations.

The nature of experiment [2]: qHTS of pediatric cancer cell lines to identify multiple opportunities for drug repurposing: Primary screen for DAOY cells (AID 1347090). Also: nearly all actives have a fitted effect of over 55% in size. The gist of the method: (§1)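 Eight- or eleven-point concentration series, 48 h treatment at 37 degrees C in growth media; readout CellTiter-Glo luminescence. Potency and efficacy were taken from the concentration-response curves.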
Experiment [3] can be described thus: qHTS of pediatric cancer cell lines to identify multiple opportunities for drug repurposing: Primary screen for SJ-GBM2 cells (AID 1347091). The gist of the method:
as §1
Potency is read from the fitted curve at half-maximal effect.

On to `CC(C)C[C@H](NC(=O)[C@H](CCc1ccccc1)NC(=O)CN1CCOCC1)C(=O)N[C@@H](Cc1ccccc1)C(=O)N[C@@H](CC(C)C)C(=O)[C@@]1(C)CO1`, for which the Potency in experiment [1] is 23.6 nM (active) and 147 nM (active); in experiment [2], 53.1 nM (active) and 93.5 nM (active).

Turning to `CN(C)c1ccc(C(=C2C=CC(=[N+](C)C)C=C2)c2ccc(N(C)C)cc2)cc1`, the Potency in experiment [1] was 2.64 µM (active) and 1.17 µM (active); in experiment [2] it was 2.66 µM (active) and 1.48 µM (active); in experiment [3], 1.33 µM (active) and 372 nM (active).

On to `COc1cc2c(Nc3ccc(Br)cc3F)ncnc2cc1OCC1CCN(C)CC1`, for which the Potency entry in experiment [1] and in experiment [3] was “inactive” in each case.

As for `C1CCC(C(CC2CCCCN2)C2CCCCC2)CC1` (stereo not drawn), the Potency entry in experiment [1] and in experiment [2] was “inactive” in each case.

With `COc1cc(NCc2ccc3nc(N)nc(N)c3c2C)cc(OC)c1OC`, the Potency in experiment [1] is 2.94 µM (active) and 33.3 nM (active); in experiment [2], 3.72 µM (active) and 133 nM (active); in experiment [3], 2.64 µM (active) and 29.9 nM (active).

`Cn1nnc2c(C(N)=O)ncn2c1=O`: the Potency result in experiment [1] and in experiment [2] was “inactive” each time.

Take `Oc1c(Cl)cc(Cl)c2cccnc12`: the Potency was 4.22 µM (active) and 9.35 µM (active) in experiment [2]; 8.41 µM (active) and 11.8 µM (active) in experiment [3].

Consider `CN(C)CCc1c[nH]c2ccc(C[C@H]3COC(=O)N3)cc12`, for which the Potency entry in experiment [1], in experiment [2] and in experiment [3] was “inactive” in each case.

Consider `O=NN(CCCl)C(=O)NC1CCCCC1`, for which the Potency result in experiment [1], in experiment [2] and in experiment [3] was “inactive” each time.

On to `N[C@@H](C(=O)N[C@@H]1C(=O)N2C(C(=O)O)=C(Cl)CS[C@H]12)c1ccccc1`, for which the Potency entry in experiment [1], in experiment [2] and in experiment [3] was “inactive” in each case.

With `Cn1c(=O)c2c(ncn2CC(O)CO)n(C)c1=O` (stereo not drawn), the Potency entry in experiment [1], in experiment [2] and in experiment [3] was “inactive” in each case.

For `CCn1cc(C(=O)O)c(=O)c2cc(F)c(N3CCNCC3)cc21`, the Potency entry in experiment [1], in experiment [2] and in experiment [3] was “inactive” each time.

Take `NNC(=O)c1ccncc1`: the Potency result in experiment [1], in experiment [2] and in experiment [3] was “inactive” each time.

Consider `COC(c1ccccc1)(c1ccccc1)[C@H](Oc1nc(C)cc(C)n1)C(=O)O`, for which the Potency entry in experiment [1], in experiment [2] and in experiment [3] was “inactive” each time.

For `CNCC[C@H](Oc1cccc2ccccc12)c1cccs1`, the Potency entry in experiment [1] and in experiment [3] was “inactive” in each case.

For `Cc1cc(NS(=O)(=O)c2ccc(N)cc2)no1`, the Potency result in experiment [1], in experiment [2] and in experiment [3] was “inactive” each time.

As to `NC1(c2ccc(-c3nc4ccn5c(=O)[nH]nc5c4cc3-c3ccccc3)cc2)CCC1`, the Potency is 18.7 µM (active) in experiment [2]; 5.26 µM (active) and 13.3 µM (active) in experiment [3].

For `NS(=O)(=O)c1cc2c(cc1Cl)NC(C(Cl)Cl)NS2(=O)=O` (stereo not drawn), the Potency entry in experiment [1], in experiment [2] and in experiment [3] was “inactive” in each case.

Turning to `CO[C@@H]1[C@@H](OC(N)=O)[C@@H](O)[C@H](Oc2ccc3c(O)c(NC(=O)c4ccc(O)c(CC=C(C)C)c4)c(=O)oc3c2C)OC1(C)C`, the Potency result in experiment [1], in experiment [2] and in experiment [3] was “inactive” each time.

In the case of `CCCCCCNC(=O)n1cc(F)c(=O)[nH]c1=O`, the Potency entry in experiment [2] and in experiment [3] was “inactive” in each case.

Consider `CC1=CC(=O)c2ccccc2C1=O`, for which the Potency result in experiment [1] and in experiment [2] was “inactive” in each case. For the same molecule, in experiment [3], the Potency is 23.5 µM (active).

With `O=C(O)CSCC(=O)NC1CCSC1=O` (stereo not drawn), the Potency result in experiment [1], in experiment [2] and in experiment [3] was “inactive” throughout.

As for `Cc1noc(NS(=O)(=O)c2ccc(N)cc2)c1C`, the Potency result in experiment [1] and in experiment [2] was “inactive” in each case.

For the molecule `COc1ncnc(NS(=O)(=O)c2ccc(N)cc2)c1OC`, the Potency entry in experiment [1], in experiment [2] and in experiment [3] was “inactive” in each case.

Turning to `C[C@@H]1C[C@H]2[C@@H]3CCC4=CC(=O)C=C[C@]4(C)[C@@]3(Cl)[C@@H](O)C[C@]2(C)[C@@]1(OC(=O)c1ccco1)C(=O)CCl`, the Potency entry in experiment [1] was “inactive”. Further, the Potency in experiment [2] is 18.7 µM (active).

As for `CN1CCN(c2c(F)cc3c(=O)c(C(=O)O)cn4c3c2OCN4C)CC1`, the Potency entry in experiment [1], in experiment [2] and in experiment [3] was “inactive” throughout.

In the case of `CC(C)OC(=O)OCOP(=O)(CO[C@H](C)Cn1cnc2c(N)ncnc21)OCOC(=O)OC(C)C`, the Potency entry in experiment [1] and in experiment [2] was “inactive” in each case.

`CNC1CCCN(c2c(F)cc3c(=O)c(C(=O)O)cn(C4CC4)c3c2OC)C1` (stereo not drawn): the Potency entry in experiment [1], in experiment [2] and in experiment [3] was “inactive” each time.
